In PubChem BioAssay (EPA / NIEHS):
The source made the active and inactive calls. The calls were made as follows: active = hit-call score of the fitted dose curve at least 0.9, where 1 is the maximum; inactive = score below 0.9.

Assay: ATG_Sox_CIS: Attagene CIS-FACTORIAL HepG2 Assay for human SRY-box transcription factor (SOX) (AID 2282960)
Details: HepG2 Attagene cis-factorial SOX reporter, mRNA; actives raise or lower the signal
Procedure: ATG_CIS is a cell-based, multiplexed-readout assay that uses HepG2, a human liver cell line, with measurements taken at 24 hours after chemical dosing in a 24-well plate.ATG_Sox_CIS is one of 52 assay component(s) measured or calculated from the ATG_CIS assay. It is designed to make measurements of mRNA induction, a form of inducible reporter, as detected with fluorescence intensity signals by Reverse transcription polymerase chain reaction (RT-PCR) and Capillary electrophoresis technology.Data from the assay component ATG_Sox_CIS was analyzed into 1 assay endpoint. This assay endpoint, ATG_Sox_CIS, was analyzed with bidirectional fitting relative to DMSO as the negative control and baseline of activity. Using a type of inducible reporter, measures of mRNA for gain or loss-of-signal activity can be used to understand the reporter gene at the transcription factor-level as they relate to the gene SOX1. Furthermore, this assay endpoint can be referred to as a primary readout, because this assay has produced multiple assay endpoints where this one serves a reporter gene function. To generalize the intended target to other relatable targets, this assay endpoint is annotated to the dna binding intended target family, where the subfamily is HMG box protein.
Human liver HepG2 cells are transiently transfected with multiple reporter transcription units (MRTUs) in 6-well plates using FuGene 6 reagent (Roche; 3 ml FuGene/1 mg DNA). The MRTU constructs are regulated by a cis-regulating element (promoter). […] A major difference between the CIS and TRANS system is that in CIS activities of endogenous TFs are measured, whereas the TRANS assay evaluates changes in activities of exogenous, chimeric NR-Gal4 proteins. […] At the end of 24 hour incubation, total RNA was isolated using TriZol reagent (Invitrogen). The isolated RNA is then reverse-transcribed using oligo(dT) primer and Mo-MLV reverse transcriptase (Invitrogen) with DNAse I (Ambion) treatment for 30 min. The one-tenth of the produced cDNA was amplified by PCR using Taq DNA polymerase (Invitrogen) and two reporter sequence-specific primers. The PCR products were fluorescently labeled by primer extension with 6-arboxyfluorescein (6-FAM) 5'-labeled reporter sequence-specific primer (2 min at 95 C, 20 s at 68 C and 10 min at 72 C) and these products were digested with 5U of HpaI (New England Biolabs) for 2h at 37 C. The fragments were purified using Qiaquick PCR columns (Qiagen), analyzed on an ABI 3130xL genetic analyzer (Applied Biosystems) with peak positions identified by using a set of X-rhodamine (ROX)-labeled MapMarker1000 molecular weight standards (BioVentures). The raw capillary electrophoresis data was processed using Attagraph software (Attagene).

outcome, inactive:
COC(C)(C)CC(C)=O
CCN(CCN)c1cccc(C)c1
CC(C)CC(C)CC(O)CC(C)C (stereo not given)
Cc1c(Cl)cccc1[N+](=O)[O-]
NC(=S)NNC(N)=S
C=CCN(CC=C)CC=C
O=C(Nc1ccc2c(c1)Cc1ccccc1-2)C(F)(F)F
O=[N+]([O-])c1cccc(Cl)c1
NCCNc1cccc2ccccc12
CC(C)(N=C=O)c1cccc(C(C)(C)N=C=O)c1
CCCC(=O)OCCc1ccccc1
CCCCCc1ccco1
CS(=O)(=O)OCCCCOS(C)(=O)=O
CC[N+](C)(CC)CC
O=C1OC[C@H](Cc2cccc(O)c2)[C@H]1Cc1cccc(O)c1
CC1(C)O[C@@H]2C[C@H]3[C@@H]4CCC5=CC(=O)C=C[C@]5(C)[C@@]4(F)[C@@H](O)C[C@]3(C)[C@]2(C(=O)CO)O1
CCCC[P+](CCCC)(CCCC)CCCC
C=CC(=C)CCCC(C)(C)OC(C)=O
COC(=O)c1cccnc1
CSc1c(Cl)c(Cl)c(Cl)c(Cl)c1Cl
c1ccc(CCc2ccccc2)cc1
CC(C)CCOC(=O)c1ccccc1
OC[C@H]1O[C@@H](Oc2ccc(O)cc2)[C@H](O)[C@@H](O)[C@@H]1O
OCCOCCN1CCN(C2=Nc3ccccc3Sc3ccccc32)CC1
CC1(C)COCN1
OCCCCC(O)CO (stereo not given)
CCN(CCC#N)c1ccc(N=Nc2ccc([N+](=O)[O-])cc2)cc1
CC(C)=CCCC(C)CC(=O)O (stereo not given)
CCCCCCC(CO)CCCC (stereo not given)
CCCC(O)C(O)CO (stereo not given)
O=C(O)CNc1ccccc1
O=CN1CCOCC1
C[Si](C)(C)O[Si](C)(C)C
COc1ccccc1[N+](=O)[O-]
CCOc1ccc(NC(=O)CC(C)=O)cc1
C=CC(C)(O)CCC=C(C)C (stereo not given)
CC(C)CCCCCCc1ccc(OCCOCCO)cc1
NC1CCCCC1N (stereo not given)
CCOC(=O)C1OC1c1ccccc1 (stereo not given)
CC1C2CC(CC2C2CCCC(O)C2)C1(C)C (stereo not given)
